Rows were chosen to be rich in hits. Some 6.1% of all compounds tested hit in one or more screens of this group.
D1 ag = Allosteric Agonists of the Human D1 Dopamine Receptor: qHTS; D(1A) dopamine receptor (Homo sapiens), P21728; HEK293 T-REx D1 cells, calcium flux, agonist mode; activation, % at 2 µM; hit rate 1% among 360,000; AID 504660, 2011; in the data active = activation above about 30%; note: 0% is about no effect
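Agonism was scored from calcium flux recorded over 180 s (1 read/s) after pintool compound addition, following a 10-cycle baseline. Cells were inducible force-coupled HEK293 TREx D1, plated overnight at 30 C and loaded with no-wash calcium dye.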
D1 antagonist = Antagonist of Human D 1 Dopamine Receptor: qHTS; activity change, negative = inhibition, % at 10 µM; hit rate 3.2% among 360,000; HEK293 TREx D1 cells, calcium flux, dopamine EC80; stronger effect = lower value; D(1A) dopamine receptor (Homo sapiens), P21728; in the data active = activity change below about -30%; note: % is set by controls: 0 for no effect and ±100 for the full control effect
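Calcium flux readout: force-coupled, inducible Hek293 Trex D1 line, cells induced overnight at 30 C with tetracycline, dye-loaded 30–90 min at RT. Antagonism scored against EC80 dopamine challenge given 180 s after compound.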
D3 ag = qHTS of D3 Dopamine Receptor Agonist: qHTS; max activation, %; D3R DiscoveRx beta-arrestin cells, luminescence, 90 min; AID 652048, 2013; D(3) dopamine receptor (Homo sapiens), P35462; hit rate 0.58% among 410,000; in the data active = max activation above about 30%; note: 0% is about no effect
Target sequence (P35462 whole entry, looked up): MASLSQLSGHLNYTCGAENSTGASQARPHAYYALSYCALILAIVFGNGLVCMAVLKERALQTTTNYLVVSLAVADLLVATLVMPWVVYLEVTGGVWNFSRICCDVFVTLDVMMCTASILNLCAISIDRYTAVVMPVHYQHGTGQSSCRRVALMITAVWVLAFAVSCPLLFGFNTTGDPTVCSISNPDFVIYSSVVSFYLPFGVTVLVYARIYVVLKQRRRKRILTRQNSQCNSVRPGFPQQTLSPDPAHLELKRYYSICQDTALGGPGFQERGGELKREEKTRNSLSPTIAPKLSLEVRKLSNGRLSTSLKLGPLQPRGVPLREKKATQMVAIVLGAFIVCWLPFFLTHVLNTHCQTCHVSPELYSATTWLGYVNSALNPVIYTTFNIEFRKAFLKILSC
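Cells at 1500/well, incubated overnight, then treated with pinned compounds (dopamine as control) for 90 min at 37 degrees C. DiscoveRx reagent added for 30 - 60 minutes at room temperature; luminescence read.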
DRD3 antagonist = qHTS of D3 Dopamine Receptor Antagonist: qHTS; max response, negative = inhibition, %; D(3) dopamine receptor (Homo sapiens), P35462; hit rate 2.5% among 360,000; D3R cells, DiscoveRx beta-arrestin luminescence, antagonist mode; stronger effect = lower value; in the data active = max response below about -50%; inconclusive = no clear call, values can overlap the other calls; note: % is set by controls: 0 for no effect and ±100 for the full control effect
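Cells plated overnight at 1500 cells/well, then exposed to library compounds with dopamine controls for 90 minutes at 37 degrees C. DiscoveRx reagent added for 30–60 minutes at room temperature; luminescence read, quantitative HTS format.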
D1 potentiator = Potentiators of Human D1 Dopamine Receptor: qHTS; HEK293 TREx D1 cells, calcium flux, dopamine EC20 potentiation; potentiation, % at 10 µM; hit rate 0.036% among 360,000; in the data active = potentiation above about 30%; note: 0% is about no effect
The depositor's hits bear a star; ? = inconclusive; . = not tested or not shown; ! = repeats disagree.

SMILES | D1 ag | D1 antagonist | D3 ag | DRD3 antagonist | D1 potentiator
COc1ccc(C(CNC(=O)COc2cc(C)ccc2Cl)N2CCCCC2)cc1 (stereo unspecified) | 1.6 | 9.3 | -27.5 | -58.5* | 0.9
COc1ccc(Cl)cc1-c1n[nH]c(=S)o1 | 0.1 | 8.6 | -5.3 | -83.8* | 8.9
COc1ccc(CCN(C)C(=O)CN2C(=O)NC3(CCCCCC3)C2=O)cc1OC | -0.8 | -59.6* | -3.6 | 5.1 | -5.8
COC(=O)c1ccc(C(=S)NCC2(N(C)C)CCCCC2)cc1 | 77.0* | -30.1* | -0.9 | -8.5 | -4.3
CCOc1ccc(CCN2C(=S)N([C@@H](Cc3ccc(O)cc3)CN3CCCC3CN3C(=S)NC[C@@H]3Cc3ccc(O)cc3)C[C@@H]2CC(C)C)cc1 (stereo partly specified) | . | . | -44.3 | -68.2* | .
Cc1nc2ccccc2c2nc(N)nn12 | 0.3 | -55.5* | 2.8 | 11.6 | -9.8
Cc1ccc(N=Nc2ccc(O)c3ncccc23)cc1C | 36.2* | -15.7 | -8.5 | -69.5* | -5.0
CCOC(=O)c1c(S(=O)(=O)N2CCC(C(=O)Nc3cccc(C#N)c3)CC2)c(C)n(C)c1C | -1.0 | -4.0 | 6.5 | . | 0.5
CC(=O)NC(c1ccc([N+](=O)[O-])cc1)c1c(O)ccc2ccccc12 (stereo unspecified) | 15.9 | -24.3 | -4.4 | -19.3 | -7.7
CCc1ccc(NC(=O)c2ccc(F)c(S(=O)(=O)N3CCN(c4cc(C)ccc4C)CC3)c2)cc1 | -0.6 | -6.5 | 11.4 | . | 0.7
Cc1nn(-c2ccccc2)c(Cl)c1C(=O)NCC1CCCO1 (stereo unspecified) | 1.3 | 13.3 | 6.3 | 0.0 | -10.0
N=c1c2c(n(Cc3ccc(Cl)cc3)c3c1CCC3)CCC2 | 1.5 | -0.5 | -9.0 | -13.2 | -6.2
COc1cc(CN2CCCCCC2)cc(OC)c1OC | 8.1 | -4.3 | -16.1 | ? | -0.5
CCc1c(CN2CCN(c3cccc(C)c3C)CC2)csc1C | 0.7 | 2.0 | -31.0 | . | -2.0
CC1=C(C(=O)OC2CCCC2)C(c2ccccc2Cl)CC(=O)N1 (stereo unspecified) | 0.7 | 11.8 | -12.6 | . | 7.6
COC(C[C@@H](O)C[C@@H](O)COCc1ccccc1)OC | 2.9 | 14.9 | -16.5 | 0.0 | -3.5
N#Cc1ccc(NC(=O)COC(=O)CSc2nnc(-c3ccc(Cl)cc3)o2)cc1 | 9.6 | -37.4* | -4.4 | 18.3 | -6.8
O=C(c1ccc(F)cc1)C1CCN(CCn2c(=O)[nH]c3ccccc3c2=O)CC1 | 1.0 | -15.7 | -57.6 | -50.6* | -12.8
COc1cccc(Cn2nnc(C(=O)NCc3ccc(Cl)cc3Cl)c2N)c1 | 20.5 | 0.4 | 5.1 | . | 1.6
CCC(C)NC(=O)CCCc1nnc2n(CC(C)C)c(=O)c3sccc3n12 (stereo unspecified) | -0.6 | -0.2 | -8.2 | . | -1.8
CCc1cc(C(=O)NNC(=S)NCC2CCCO2)cs1 (stereo unspecified) | 1.2 | -1.4 | -1.6 | -53.5* | 4.9
Cc1c(CCCl)c(Cl)n2c(nc3ccccc32)c1C#N | . | . | -5.6 | -103.1* | .
O=C1NN(c2ccccc2)C(=O)/C1=C/c1coc2ccccc2c1=O | 1.2 | 2.0 | 5.3 | 1.1 | -12.7
CNc1ncc(Cc2ccccc2)s1 | 2.6 | -52.7* | 2.3 | -10.6 | -5.1
Cc1ccc2nc(SCC(=O)NCC3CCCO3)c(C#N)cc2c1 (stereo unspecified) | 0.5 | -31.7* | -1.8 | -12.2 | -10.4
SMILES | D1 ag | D1 antagonist | D3 ag | DRD3 antagonist | D1 potentiator
OCC1(CCOc2ccccc2)CCN(Cc2ccc3cccc(F)c3n2)CC1 | 0.3 | 14.8 | -14.3 | -86.9* | 0.1
CCC(c1nnnn1CCOC)N1CCN(Cc2ccccc2)CC1 (stereo unspecified) | -1.9 | 36.9 | -16.9 | -14.3 | 8.9
COc1cc(Cl)c(NS(=O)(=O)c2ccc(-c3coc(C)n3)cc2)c(OC)c1 | 15.5 | -28.4 | 2.0 | . | -6.0
Cc1nnc(NC(=O)c2ccc(S(=O)(=O)N(C)Cc3ccccc3)cc2)o1 | 1.0 | -11.9 | 1.1 | -72.2* | 2.5
Cc1ccccc1Cn1cc(CCC(=O)NC(C)c2ccccc2)c2ccccc21 (stereo unspecified) | 1.0 | -6.6 | -11.3 | . | -5.0
CCOc1ccc(NC(=O)Cn2c(=O)n(Cc3ccc(C(=O)NCc4ccc(C)cc4)cc3)c(=O)c3ccccc32)cc1 | 1.9 | 4.3 | 7.1 | . | -0.1
